ALR H2O2 inh = inhibitors of human ALR sulfhydryl oxidase, primary screen, biochemical, H2O2 detection, HRP-luminol luminescence, single point; purified ALR, DTT oxidation; AID 485317, 2010; FAD-linked sulfhydryl oxidase ALR (Homo sapiens), P55789; inhibition, % (test concentration not listed); 290,000 compounds, 3.8% hits;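 active means mean replicate inhibition above about 79%, with every replicate also reaching it, limit read from the data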
Rtt109 Vps75 = inhibitors of C. albicans Rtt109/Vps75 HAT, primary screen, biochemical, ThioGlo CoA-SH fluorescence, plate reader. inhibition, % at 34.9 µM. Histone acetyltransferase RTT109 (Candida albicans (strain SC5314 / ATCC MYA-2876)), …. 330,000 compounds, 0.16% hits. purified Rtt109/Vps75, 4 h;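 active means inhibition of at least 50% in every replicate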
rCAG binder = binders of r(CAG) RNA repeats, primary screen, biochemical, fluorescence. AID 651821, 2012. inhibition, % at 3 µM. r(CAG) RNA repeat, TO-PRO-1 dye displacement fluorescence. 370,000 compounds, 1.3% hits;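 active means inhibition above the plate cutoff, the mean of all test compounds on that plate plus 3 SD, cut at about 35% in these data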;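 further: higher means more dye released from RNA so lower well fluorescence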
LANA-H2B inh = blockers of LANA interaction with H2A/H2B – biochemical, FP readout, HTS, primary screen. cell-free LANA-H2A/H2B peptide, fluorescence polarization. inhibition, % (test concentration not listed). 320,000 compounds, 0.6% hits. AID 2629, 2010; in the data active means inhibition mostly above about 10%, no sharp cut-off; inactive means mostly below about 6.7%
Target sequence (Q9QR71 whole entry, looked up): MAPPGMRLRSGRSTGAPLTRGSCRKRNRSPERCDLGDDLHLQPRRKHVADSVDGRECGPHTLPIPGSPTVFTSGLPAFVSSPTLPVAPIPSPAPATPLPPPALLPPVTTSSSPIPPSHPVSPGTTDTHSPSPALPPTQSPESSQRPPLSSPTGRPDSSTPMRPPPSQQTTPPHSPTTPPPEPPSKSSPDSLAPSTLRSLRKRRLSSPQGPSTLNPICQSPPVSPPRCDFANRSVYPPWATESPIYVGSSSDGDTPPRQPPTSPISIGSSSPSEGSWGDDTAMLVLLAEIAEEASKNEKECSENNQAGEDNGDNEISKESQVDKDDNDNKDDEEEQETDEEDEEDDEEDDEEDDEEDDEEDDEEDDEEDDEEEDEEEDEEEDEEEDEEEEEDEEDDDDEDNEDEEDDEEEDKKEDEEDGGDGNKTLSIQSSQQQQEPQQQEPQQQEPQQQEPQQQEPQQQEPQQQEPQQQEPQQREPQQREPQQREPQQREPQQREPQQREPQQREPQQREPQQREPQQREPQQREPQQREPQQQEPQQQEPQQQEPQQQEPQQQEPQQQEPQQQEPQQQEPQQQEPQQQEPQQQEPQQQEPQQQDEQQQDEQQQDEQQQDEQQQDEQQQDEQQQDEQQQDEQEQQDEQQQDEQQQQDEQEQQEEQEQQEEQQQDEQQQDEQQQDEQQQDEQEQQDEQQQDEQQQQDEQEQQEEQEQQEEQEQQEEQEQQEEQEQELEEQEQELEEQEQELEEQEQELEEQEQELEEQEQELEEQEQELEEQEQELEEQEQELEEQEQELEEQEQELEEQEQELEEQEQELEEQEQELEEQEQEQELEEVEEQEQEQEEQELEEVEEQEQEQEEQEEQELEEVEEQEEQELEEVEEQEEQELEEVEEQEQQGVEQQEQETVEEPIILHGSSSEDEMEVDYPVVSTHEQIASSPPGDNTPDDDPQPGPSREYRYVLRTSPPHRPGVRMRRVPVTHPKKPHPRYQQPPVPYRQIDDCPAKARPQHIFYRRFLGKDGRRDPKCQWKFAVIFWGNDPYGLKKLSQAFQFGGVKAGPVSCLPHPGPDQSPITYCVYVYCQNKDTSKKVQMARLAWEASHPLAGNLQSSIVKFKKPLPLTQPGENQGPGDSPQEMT
PRMT1 inh = PRMT1 methyltransferase inhibitors, primary screen, biochemical, fluorescence polarization | Protein arginine N-methyltransferase 1 (Homo sapiens), Q99873 | recombinant PRMT1, activity-based probe fluorescence polarization | inhibition, % at 2.79 µM | 370,000 compounds, 1.3% hits | AID 652257, 2013;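 active means inhibition above about 21% made by adding two undisclosed values, limit read from the data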
ABHD5-PLIN5 inh = ABHD5-PLIN5 interaction inhibitors, primary screen, cell lysate, split luciferase complementation, luminescence; 360,000 compounds, 0.78% hits; Split G. princeps luciferase complementation, 4 h; Perilipin-5 (Homo sapiens) + 1-acylglycerol-3-phosphate O-acyltransferase ABHD5 (Homo …; inhibition, % at 4 µM;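 active means inhibition above the mean inhibition across every tested compound plus 3 SD, cut at about 22% in these data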
Numbers stand for hits; n = inactive; u = inconclusive; x = no result shown; ! = not active in a repeat. A selection: hits, their analogues and other compounds. The true share with any hit is near 5.9%.

SMILES	ALR H2O2 inh	Rtt109 Vps75	rCAG binder	LANA-H2B inh	PRMT1 inh	ABHD5-PLIN5 inh
Cc1n[nH]c(=S)n1/N=C/c1ccc(OCc2ccc(Cl)cc2)cc1	x	n	n	n	n	n
COc1ccc(Nc2c3c(nc4ccccc24)CCC3)c(OC)c1	99	n	n	n	n	n
CCn1c(COc2ccc(C)cc2)nnc1SCC(=O)Nc1ccc(C(=O)OC)cc1	x	x	n	x	n	x
c1nc(NCC2CCCOC2)c2cc(-c3ccc4c(c3)OCO4)ccc2n1 (stereo not given)	x	x	x	x	n	x
CCN(CC)c1ccc(NC(=O)c2cc3c(C)nn(-c4ccccc4)c3s2)cc1	x	x	n	x	n	x
CN1C(=O)[C@H]2[C@@H](c3ccc(C(F)(F)F)cc3)N[C@]3(CCCN(CC4CCCCC4)C3=O)[C@H]2C1=O	x	x	n	x	n	n
COc1ccc(/C=C2\CCCc3c2nc2ccccc2c3C(=O)O)cc1OC	n	x	x	91	x	x
Cc1ccc(S(=O)(=O)N2CC(CBr)=CCC2c2ccccc2)cc1 (stereo not given)	x	x	n	x	n	x
Cc1sc2nc(CSCC(=O)Nc3ccc(C(F)(F)F)cc3)[nH]c(=O)c2c1C	x	n	n	n	n	n
CSc1nnc(-c2ccccc2)c(-c2ccccc2)n1	n	n	n	n	n	n
C[C@H]1[C@H](NCc2cccnc2)CC[C@@]23CCCN2C(=O)CCC[C@@H]13	x	x	x	x	n	x
COc1ccc(NCC(O)Cn2cnc3c2c(=O)n(C)c(=O)n3C)cc1 (stereo not given)	98	n	n	n	n	n
Cc1noc(NS(=O)(=O)c2ccc(NC(=O)COc3ccccc3)cc2)c1C	n	n	n	n	n	n
O=C(N/N=C/c1cccnc1)c1sc2ccccc2c1Cl	n	n	n	n	n	n
Cn1c(SCC(=O)Nc2ccc(N3CCOCC3)cc2)nnc1C1CC1	u	n	n	n	n	n
O=C(O)c1cc([N+](=O)[O-])ccc1Oc1ccccc1	x	n	n	x	n	n
COc1ccc2c(/C=N/NS(=O)(=O)c3ccc(C)cc3)c[nH]c2c1	89.3	n	n	n	n	n
O=Cc1ccc(-c2ccc(F)cc2)o1	n	n	n	n	n	n
Cc1c(/C=N/NC(=O)c2cccnc2)c2ccccc2n1Cc1ccccc1	n	n	n	12	n	n
Cc1cccc(N2C(S)=C(C#N)C(=O)NC2c2cccs2)c1 (stereo not given)	n	121	n	n	n	n
CCOC(=O)C1(C)CCCN(C(=O)c2cc(C)oc2C)C1 (stereo not given)	x	x	n	x	n	n
CCN(CC(=O)Nc1ccc(NC(C)=O)cc1)C(=O)c1ccc2c(c1)OCO2	n	n	n	22	n	n
O=C(COc1ccc(Br)cc1Br)NC(=S)N1CCCc2ccccc21	93.4	n	x	n	x	n
CCCCOc1cccc(C(=O)NCCc2ccccc2-c2ccccc2CCC(=O)NCc2ccccc2)c1	x	x	n	x	n	x
Cc1ccc(-n2c(SCC(=O)c3ccc(F)cc3)nnc2-c2cnccn2)cc1	x	x	n	x	n	x
SMILES	ALR H2O2 inh	Rtt109 Vps75	rCAG binder	LANA-H2B inh	PRMT1 inh	ABHD5-PLIN5 inh
CCOC(=O)CSc1nc2ccc(N)cc2s1	99.2	n	n	n	n	n
CCc1ccc(/C=N/NC(=O)Cc2cccn2C)cc1	96	n	n	n	n	n
NN1C(=O)/C(=C\c2ccco2)SC1=S	n	x	n	n	43.2	n
COc1cc(N)ccc1Nc1c2ccccc2nc2ccccc12	x	x	x	x	x	n
CCN(CC)S(=O)(=O)c1cccc(C(=O)N/N=C/c2ccccc2OCC(=O)O)c1	n	n	n	n	n	n
CSc1ccc(/C=N/n2c(COc3ccccc3)n[nH]c2=S)cc1	n	n	n	n	21.7	n
O=C(/C=C/c1ccc[nH]1)c1ccc(F)cc1	n	n	n	n	n	n
O=C(N/N=C/c1cccnc1)c1cc(O)c(O)c(O)c1	97	n	n	n	n	n
Cc1ccccc1C(=O)NCCNC(=O)c1ccco1	n	50.6	n	n	n	n
Cc1ccccc1N=Nc1ccc(O)c2ncccc12	n	n	n	n	n	n
COc1cc(/C=N/NC(=S)Nc2cccc(C(=O)O)c2)ccc1O	99	n	n	n	n	n
CCN(CC(=O)Nc1ccc2c(c1)OCCO2)C(=O)C1CCCCC1	n	n	n	n	n	n
COc1ccc(-c2nc(CS(=O)CC(=O)NC3CCCCC3C)c(C)o2)cc1 (stereo not given)	99	n	n	n	n	n
CCOC(=O)CC[C@@]1(C(=O)OCC)C[C@@H](CC(=O)NCc2cccc3ccccc23)C(=O)N2CCCC=C21	x	x	n	x	n	x
CN(CCCN1c2ccccc2CCc2ccccc21)CC(=O)c1ccc(Cl)cc1	98.0	x	x	n	x	x
COCCn1c(SCC(=O)Nc2cccc(NC(C)=O)c2)nc2c([nH]c3ccccc32)c1=O	98	n	n	n	n	n
CCOc1ccccc1CNc1ccc(O)cc1	x	n	n	x	n	n
CCOC(=O)[C@@]12CCCC3=C1N(CCC3)C(=O)[C@H]2CC(=O)NCc1ccccc1	x	x	n	x	n	x
COc1cccc(N2CCN(C(=O)Nc3ccccc3Cl)CC2)c1	87.0	x	n	n	n	n
CC[n+]1c(/C=C/c2c[nH]c3ccccc23)ccc2cc(C)ccc21	x	84	n	x	n	x
CC1(C)OC2CC3C4CCC5=CC(=O)C=CC5(C)C4(F)C(O)CC3(C)C2(C(=O)CO)O1 (stereo not given)	x	x	n	x	n	n
COc1ccc(OCc2nnc(SC3CCOC3=O)n2-c2ccccc2)cc1 (stereo not given)	n	n	n	n	n	n

Compound activity from PubChem BioAssay.
